Assay results as given in PubChem BioAssay (Tox21).
Inconclusive results are not listed. Active and inactive are the calls of the source. Unless noted, calls follow the shape of the dose curve; as a rule, active = well fitted curve in the direction sought with a large enough effect in the repeat runs; inconclusive = weak or mixed curves; inactive = no such curve, though single readings can be large; an effect the other way counts as inactive or inconclusive.

Experiments:
[1] = qHTS assay to identify small molecule agonists of the estrogen receptor alpha (ER-alpha) signaling pathway in the presence of an antagonist - cell viability counter screen (AID 1259386);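 also: series mostly up to about 92 µM; cells exposed to compounds for 22 h at 37 °C before the viability read; nearly all actives have a fitted effect of over 30% in size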
Summary of the method: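 VM7Luc4E2 cells (endogenous full-length ER-alpha, 4×ERE-luciferase) were held 5 days in phenol red-free medium with 10% charcoal-stripped FBS, plated, then given 10.0nM ICI-182,780 and compounds at 15 concentrations for 22hr at 37C; viability read by CellTiter-Fluor fluorescence.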

[2] = molecular target: Progesterone receptor (Homo sapiens) (UniProt P06401); experiment: qHTS assay to identify small molecule agonists of the progesterone receptor (PR) signaling pathway (AID 1346784; calls by dose curve; also: nearly all actives have a fitted effect of over 30% in size)
Sequence of Progesterone receptor (Homo sapiens) (P06401 whole entry, looked up): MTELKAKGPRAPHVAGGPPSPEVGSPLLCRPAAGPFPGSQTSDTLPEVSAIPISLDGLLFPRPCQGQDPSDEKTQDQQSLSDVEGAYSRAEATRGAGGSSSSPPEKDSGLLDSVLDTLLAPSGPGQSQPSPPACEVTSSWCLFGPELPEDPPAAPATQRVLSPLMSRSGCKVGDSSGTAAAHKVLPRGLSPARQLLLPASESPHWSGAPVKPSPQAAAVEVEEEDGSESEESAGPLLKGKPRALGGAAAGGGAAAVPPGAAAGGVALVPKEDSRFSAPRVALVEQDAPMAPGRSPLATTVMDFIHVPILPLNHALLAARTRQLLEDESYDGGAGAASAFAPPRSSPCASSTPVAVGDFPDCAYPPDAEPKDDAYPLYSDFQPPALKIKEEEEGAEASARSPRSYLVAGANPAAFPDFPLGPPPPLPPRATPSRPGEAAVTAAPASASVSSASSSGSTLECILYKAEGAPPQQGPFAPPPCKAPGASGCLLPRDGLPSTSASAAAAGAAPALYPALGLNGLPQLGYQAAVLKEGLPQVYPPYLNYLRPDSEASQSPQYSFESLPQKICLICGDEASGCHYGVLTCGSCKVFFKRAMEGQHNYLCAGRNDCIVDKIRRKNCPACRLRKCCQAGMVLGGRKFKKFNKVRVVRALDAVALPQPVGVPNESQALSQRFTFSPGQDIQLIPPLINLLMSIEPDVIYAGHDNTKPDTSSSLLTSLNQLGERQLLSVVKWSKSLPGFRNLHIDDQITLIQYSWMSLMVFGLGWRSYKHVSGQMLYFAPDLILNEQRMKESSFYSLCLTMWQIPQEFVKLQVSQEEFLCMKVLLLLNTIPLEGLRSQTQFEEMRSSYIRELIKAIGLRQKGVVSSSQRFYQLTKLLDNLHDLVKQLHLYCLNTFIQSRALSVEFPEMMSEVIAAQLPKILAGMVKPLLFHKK
Summary of the method: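 Agonist qHTS: compounds pinned onto 3,000 PR-UAS-bla HEK 293T cells per well in charcoal-stripped serum medium, 16hr at 37C, then beta-lactamase activity measured by LiveBLAzer FRET fluorescence after 2 hours at room temperature.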

[3] = molecular target: Progesterone receptor (Homo sapiens) (UniProt P06401); experiment: qHTS assay to identify small molecule antagonists of the progesterone receptor (PR) signaling pathway (AID 1346795; active = well fitted inhibition curve with a large enough effect in the signal ratio in the repeat runs, not every such curve was filed as active; the % refers to the signal ratio; also: potency is read from the fitted curve at half-maximal effect)
Summary of the method: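 Antagonist mode with agonist R5020 at 1 nM final and 16 hr incubation at 37C. Reporter was beta-lactamase driven by UAS in HEK293T (PR-UAS-bla), 2% charcoal-stripped serum; signal from LiveBLAzer FRET substrate, 2 hr at room temperature.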

[4] = qHTS assay to identify small molecule antagonists of the progesterone receptor (PR) signaling pathway - cell viability counter screen (AID 1346798); also: nearly all actives have a fitted effect of over 50% in size; also: potency is read from the fitted curve at half-maximal effect; as to activity change, negative = cytotoxicity: series mostly up to about 92 µM
Summary of the method: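 Cytotoxicity read as CellTiter-Glo luminescence (30 min, room temperature) in the same wells as the beta-lactamase readout. HEK293T PR-UAS-bla cells in charcoal-stripped 2% FBS received compound and R5020, then 16 h at 37C, 5% CO2.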

[5] = qHTS assay to identify small molecule agonists of the progesterone receptor (PR) signaling pathway - cell viability counter screen (AID 1346799; calls by dose curve; also: nearly all actives have a fitted effect of over 45% in size; also: potency is read from the fitted curve at half-maximal effect)
Summary of the method: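 Cytotoxicity measured by CellTiter-Glo luminescence (30 min, RT) in the same wells as the PR beta-lactamase agonist read. Those HEK293T cells had 16 h compound treatment at 37 C in 2% charcoal-stripped FBS medium.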

[6] = qHTS assay to identify small molecule antagonists of the TGF-beta/Smad signaling pathway - cell viability counter screen (AID 1346824); also: nearly all actives have a fitted effect of over 50% in size
Summary of the method: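 SBE-bla HEK 293T cells were plated overnight at 37 C, then given compounds in DMSO plus TGF-beta1 (added as 0.25 ng/mL solution) for 5 hr. After the bla read, CellTiter-Glo was added to the same wells and luminescence read after 30 min at room temperature.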

[7] = qHTS assay to identify small molecule agonists of the TGF-beta/Smad signaling pathway - cell viability counter screen (AID 1346829); also: top concentration of the series differs between compounds; nearly all actives have a fitted effect of over 45% in size
Summary of the method: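 Luminescence from CellTiter-Glo, read after a 30 min room-temperature incubation, gives cell viability of SBE-bla HEK 293T cells treated 5 hr with compounds at 37 C.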

[8] = molecular target: Thyrotropin-releasing hormone receptor (Homo sapiens) (UniProt P34981); experiment: qHTS assay to identify small molecule agonists of the thyrotropin-releasing hormone receptor (TRHR) signaling pathway (AID 1346891; calls by dose curve; also: series mostly up to about 58 µM)
Sequence of Thyrotropin-releasing hormone receptor (Homo sapiens) (P34981 whole entry, looked up): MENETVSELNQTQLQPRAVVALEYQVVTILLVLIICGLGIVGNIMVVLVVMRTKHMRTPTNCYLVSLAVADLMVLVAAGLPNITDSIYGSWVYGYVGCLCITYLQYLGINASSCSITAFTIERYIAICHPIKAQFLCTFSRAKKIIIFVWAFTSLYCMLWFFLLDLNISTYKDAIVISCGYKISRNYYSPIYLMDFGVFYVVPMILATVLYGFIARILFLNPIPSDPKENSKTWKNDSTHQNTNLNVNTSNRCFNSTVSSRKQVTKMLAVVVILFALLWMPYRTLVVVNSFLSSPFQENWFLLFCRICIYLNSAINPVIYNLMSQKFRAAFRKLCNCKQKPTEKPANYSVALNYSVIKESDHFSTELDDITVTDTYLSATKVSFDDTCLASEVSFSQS
Summary of the method: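 Agonist-mode intracellular calcium readout: kinetic fluorescence over 3 min at 1 s intervals after compound addition to TRHR-HEK293 cells (18 h seeded, 2 h dye-loaded at 37 C). Fifteen concentrations, triplicates.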

[9] = Human pregnane X receptor (PXR) small molecule agonists, qHTS cell viability counter screen (AID 1346977); also: nearly all actives have a fitted effect of over 50% in size
Summary of the method: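 Same-well viability read: CellTiter-Fluor added after 23 hr compound exposure, fluorescence measured 1 hr later. Cells were PXR-Luc HepG2 seeded at 2,000/well in 5% charcoal-stripped FBS medium, rested 5 hr before dosing at 37 C.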

[10] = Caspase-3/7 induction in CHO-K1 cells by small molecules, qHTS cell viability counter screen (AID 1346979); also: nearly all actives have a fitted effect of over 35% in size
Summary of the method: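 Cytotoxicity counter screen: CellTiter-Fluor added to compound-treated wild-type CHO-K1 cells at 16 h (37C, 5% CO2), fluorescence measured 1 h later; same wells as caspase-3/7 measurement.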

[11] = Caspase-3/7 induction in CHO-K1 cells by small molecules, qHTS assay (AID 1346980); also: nearly all actives have a fitted effect of over 15% in size
Summary of the method: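 Wild-type cells were seeded at 1,500 per well and settled 5 hr at 37 C, 5% CO2, then exposed to DMSO-dissolved compounds for 17 hr. Caspase-Glo 3/7 reagent was added, and luminescence was read after 30min at room temperature.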

[12] = Caspase-3/7 induction in HepG2 cells by small molecules, qHTS cell viability counter screen (AID 1346981); also: series mostly up to about 92 µM; nearly all actives have a fitted effect of over 30% in size
Summary of the method: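 Wild-type HepG2 cells (2,000/well) were allowed to settle for 5 hr at 37 C, 5% CO2, then dosed with compounds in DMSO by pin transfer. After 16 hr at 37 C, CellTiter-Fluor was added and fluorescence read 1 hr later.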

[13] = molecular target: Nuclear receptor subfamily 1 group I member 2 (Homo sapiens) (UniProt O75469); experiment: Human pregnane X receptor (PXR) small molecule agonists, qHTS assay (AID 1346982); also: nearly all actives have a fitted effect of over 35% in size; also: potency is read from the fitted curve at half-maximal effect
Sequence of Nuclear receptor subfamily 1 group I member 2 (Homo sapiens) (O75469 whole entry, looked up): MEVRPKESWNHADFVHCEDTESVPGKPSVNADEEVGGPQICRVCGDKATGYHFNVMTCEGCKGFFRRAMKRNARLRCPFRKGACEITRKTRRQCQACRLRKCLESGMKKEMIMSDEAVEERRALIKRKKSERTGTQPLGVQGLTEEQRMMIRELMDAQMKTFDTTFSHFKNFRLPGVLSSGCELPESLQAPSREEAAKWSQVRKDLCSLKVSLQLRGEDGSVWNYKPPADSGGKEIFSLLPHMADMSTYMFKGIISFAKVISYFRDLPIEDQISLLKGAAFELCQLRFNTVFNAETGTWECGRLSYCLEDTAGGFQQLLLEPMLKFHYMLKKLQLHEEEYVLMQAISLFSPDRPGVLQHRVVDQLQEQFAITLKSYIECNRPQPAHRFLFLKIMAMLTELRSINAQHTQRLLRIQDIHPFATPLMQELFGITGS
Summary of the method: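 PXR-Luc HepG2 cells (CYP3A4 promoter-driven luciferase) were seeded in medium with 5% charcoal-stripped FBS, left 5 hr at 37 C, then exposed to compounds in DMSO for 24 hr. Luminescence was read after ONE-Glo addition.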

[14] = qHTS assay to identify small molecule agonists of the TGF-beta/Smad signaling pathway (AID 1346859; active = well fitted activation curve with a large enough effect in the signal ratio in the repeat runs, not every such curve was filed as active; the % refers to the signal ratio; also: series mostly up to about 77 µM)
Summary of the method: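 Fluorescence (ex 405 nm; em 460 and 530 nm) was read 2 h after LiveBLAzer FRET substrate at RT. The preceding compound treatment of overnight-plated SBE-bla HEK293T cells lasted 5 h at 37 C.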

[15] = molecular target: Thyrotropin-releasing hormone receptor (Homo sapiens) (UniProt P34981); experiment: qHTS assay to identify small molecule antagonists of the thyrotropin-releasing hormone receptor (TRHR) signaling pathway (AID 1346877; active = well fitted inhibition curve with a large enough effect in the repeat runs, not every such curve was filed as active; also: series mostly up to about 51 µM)
Summary of the method: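 TRHR-expressing HEK293 cells were seeded, cultured 18 h at 37 °C, then loaded with calcium dye for 2 h. Compounds were pre-incubated 5 min at room temperature before 1 nM TRH (final) was added, and kinetic fluorescence was recorded for 3 min.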

[16] = Caspase-3/7 induction in HepG2 cells by small molecules, qHTS assay (AID 1346978); also: nearly all actives have a fitted effect of over 15% in size
Summary of the method: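 Wild-type HepG2 cells (2,000/well) were settled 5 h at 37 C, 5% CO2, then exposed to compounds in DMSO for 17 h. Caspase-3/7 activity was read by luminescence 30 min after adding Caspase-Glo 3/7 reagent at room temperature.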
% is scaled to controls: 0 for no effect and ±100 for the full control effect.

CC(C)(C(=O)O)c1ccc(C(O)CCCN2CCC(C(O)(c3ccccc3)c3ccccc3)CC2)cc1 (stereo unspecified)
inactive: Potency [1] | Potency [2] | Potency [3] | Potency [4] | Potency [5] | outcome [6] | outcome [7] | outcome [8] | Potency [9] | Potency [10] | Potency [11] | Potency [12] | Potency [13]

c1ccc(CN(Cc2ccccc2)Cc2ccccc2)cc1
inactive: Potency [1] | Potency [2] | Potency [4] | Potency [5] | outcome [6] | outcome [7] | outcome [14] | outcome [15] | outcome [8] | Potency [16] | Potency [11] | Potency [12]
active: Potency [13] 30.6 µM

FC(F)(Cl)C(F)(Cl)Cl
inactive: Potency [1] | Potency [4] | Potency [5] | outcome [7] | outcome [15] | outcome [8] | Potency [9] | Potency [16] | Potency [10] | Potency [12] | Potency [13]

c1ccc(-c2ccc(-c3ccccc3)cc2)cc1
active: Potency [13] 1.77 µM
inactive: activity change, negative = cytotoxicity [1] 0.383% [at 19 µM] | activity change, negative = cytotoxicity [4] 3.71% [at 18.9 µM] | activity change, negative = cytotoxicity [5] 0% [at 19 µM] | activity change, negative = cytotoxicity [7] -3.25% [at 15.8 µM] | activation [14] 0.211% [at 15.8 µM] | activity, negative = inhibition [15] -0.349% [at 10.5 µM] | activation [8] 0.249% [at 11.8 µM] | activity change, negative = cytotoxicity [9] 0.816% [at 19 µM] | caspase activation [16] -3.46% [at 19 µM] | caspase-3/7 activation [11] -1.92% [at 19 µM] | activity change, negative = cytotoxicity [12] 6.27% [at 19 µM]

O=S(=O)(O)c1cc(Cl)c(Cl)cc1Cl
inactive: Potency [1] | Potency [2] | outcome [6] | outcome [7] | outcome [15] | outcome [8] | Potency [11] | Potency [12] | Potency [13]
active: Potency [4] 30.6 µM | Potency [5] 30.6 µM

O=C(O)c1cccnc1Nc1cccc(C(F)(F)F)c1
inactive: Potency [1] | Potency [2] | outcome [6] | outcome [7] | outcome [15] | outcome [8] | Potency [9] | Potency [16] | Potency [10] | Potency [11] | Potency [12]
active: Potency [13] 13.3 µM

COc1ccc(/C=C/c2cc(OC)cc(=O)o2)cc1
inactive: Potency [1] | Potency [3] | outcome [6] | outcome [7] | outcome [14] | outcome [15] | outcome [8] | Potency [9] | Potency [16] | Potency [10] | Potency [11] | Potency [12]
active: Potency [13] 8.84 µM

O=C(Nc1ccc2c(c1)Cc1ccccc1-2)C(F)(F)F
active: Potency [3] 4.33 µM | Potency [13] 34.4 µM
inactive: Potency [1] | outcome [6] | outcome [7] | outcome [14] | outcome [8] | Potency [9] | Potency [16] | Potency [10] | Potency [11] | Potency [12]

CCCCCO
inactive: Potency [1] | Potency [3] | Potency [4] | Potency [5] | outcome [6] | outcome [7] | outcome [14] | outcome [8] | Potency [9] | Potency [16] | Potency [11] | Potency [12] | Potency [13]

Cc1c(Cl)cccc1Nc1ccccc1C(=O)O
inactive: Potency [1] | Potency [2] | Potency [4] | outcome [6] | outcome [8] | Potency [9] | Potency [16] | Potency [11] | Potency [12]

C[C@H](CN1CCCC1)C(=O)c1ccc(C(F)(F)F)cc1
active: Potency [13] 26.6 µM
inactive: Potency [1] | Potency [3] | Potency [4] | Potency [5] | outcome [6] | outcome [14] | outcome [8] | Potency [9] | Potency [16] | Potency [11] | Potency [12]
